This passage reports cytotoxicity call results from the antibiotic and cytotoxicity screens of Wong et al. (2023).

Among all 39,000 compounds or so, about 1,500 (3.8%) were called active. The entries come from a sample that favours actives as a whole.

In the assay the test system is HSkMC (human skeletal muscle cells). As to the kind of experiment: cytotoxicity call (relative viability < 0.9). The note with it: 10 µM.
With `O=C(O[C@@H]1O[C@@H]2COC(=O)c3cc(Oc4c(C(=O)O)cc(O)c(O)c4O)c(O)c(O)c3-c3c(cc(O)c(O)c3O)C(=O)O[C@H]2[C@H](OC(=O)c2cc(O)c(O)c(O)c2)[C@H]1OC(=O)c1cc(O)c(O)c(O)c1)c1cc(O)c(O)c(O)c1`, the cytotoxicity call is “inactive”.
For the compound `C[C@H]1CN([C@@H](C)CO)C(=O)c2cc(NS(=O)(=O)c3ccc(Cl)cc3)ccc2O[C@H]1CN(C)Cc1ccc(Oc2ccccc2)cc1`, the cytotoxicity call was “active”.
For `Cc1noc(C)c1S(=O)(=O)Nc1ccc2c(c1)C(=O)N([C@@H](C)CO)C[C@H](C)[C@@H](CN(C)C(=O)Nc1ccc(C(F)(F)F)cc1)OCCCC[C@@H](C)O2`, the cytotoxicity call is “inactive”.
With `C[C@@H](O)C#Cc1ccc2c(c1)O[C@H](CN(C)C(=O)Cc1ccccn1)[C@@H](C)CN([C@@H](C)CO)S2(=O)=O`, the cytotoxicity call is “inactive”.
As to `COc1ccc(CN(C)C[C@H]2OCCCC[C@@H](C)Oc3ccc(NC(=O)Cc4ccccc4)cc3C(=O)N([C@H](C)CO)C[C@@H]2C)cc1`, the cytotoxicity call was “inactive”.
In the case of `C[C@H]1CN([C@@H](C)CO)C(=O)Cc2cc(NS(=O)(=O)c3ccccc3)ccc2O[C@H]1CN(C)Cc1ccc(Cl)c(Cl)c1`, the cytotoxicity call was “inactive”.
Consider `C[C@H]1CN([C@@H](C)CO)C(=O)c2c(c3ccccc3n2C)-c2ccccc2CO[C@H]1CN(C)C(=O)Nc1ccccc1`, for which the cytotoxicity call is “inactive”.
`Cc1ccc(S(=O)(=O)N(C)C[C@H]2Oc3c(NS(=O)(=O)c4c(C)noc4C)cccc3C(=O)N([C@@H](C)CO)C[C@H]2C)cc1`: the cytotoxicity call is “inactive”.
To `C[C@@H]1CN([C@@H](C)CO)S(=O)(=O)c2ccc(-c3ccccc3F)cc2O[C@H]1CN(C)Cc1cncnc1` belongs “inactive”; to `C[C@@H]1CN([C@@H](C)CO)C(=O)Cc2cc(NC(=O)Nc3ccccc3)ccc2O[C@H]1CN(C)Cc1ccc(Cl)c(Cl)c1`, “inactive”; to `C[C@@H]1CN([C@@H](C)CO)C(=O)c2cc(NC(=O)Nc3cccc4ccccc34)ccc2O[C@@H](C)CCCCO[C@H]1CN(C)C(=O)Nc1ccc2c(c1)OCO2`, “inactive”.
For the compound `COc1ccc(S(=O)(=O)N(C)C[C@H]2OCCCC[C@H](C)Oc3ccc(NC(=O)Nc4ccc(C(F)(F)F)cc4)cc3C(=O)N([C@@H](C)CO)C[C@@H]2C)cc1`, the cytotoxicity call is “inactive”.
Regarding `C[C@H](CO)N1C[C@H](C)[C@@H](CN(C)Cc2ccc3c(c2)OCO3)OCCCC[C@H](C)Oc2ccc(NC(=O)Nc3ccc(C(F)(F)F)cc3)cc2C1=O`, the cytotoxicity call is “active”.
As to `COc1ccccc1C#Cc1ccc2c(c1)O[C@H](CN(C)Cc1cccnc1)[C@@H](C)CN([C@H](C)CO)S2(=O)=O`, the cytotoxicity call is “inactive”.
As for `CN(C)CCCNC(=O)C[C@@H]1C=C[C@@H](NC(=O)Cc2cccnc2)[C@@H](CO)O1`, the cytotoxicity call was “inactive”.
In the case of `C[C@@H]1CN([C@@H](C)CO)C(=O)Cc2cc(NC(=O)Nc3ccc(C(F)(F)F)cc3)ccc2O[C@H]1CN(C)CC1CCCCC1`, the cytotoxicity call was “active”.
For `C[C@@H]1CN([C@@H](C)CO)C(=O)Cc2cc(NC(=O)Cc3cn(C)c4ccccc34)ccc2O[C@@H]1CN(C)Cc1ccc(Cl)c(Cl)c1`, the cytotoxicity call was “inactive”.
Regarding `CNC[C@H]1OCCCC[C@@H](C)Oc2ccc(NC(=O)Nc3cccc4ccccc34)cc2C(=O)N([C@H](C)CO)C[C@@H]1C`, the cytotoxicity call was “inactive”.
Consider `Cc1ccc(S(=O)(=O)N(C)C[C@H]2Oc3ccc(NC(=O)CCCN(C)C)cc3CC(=O)N([C@@H](C)CO)C[C@@H]2C)cc1`, for which the cytotoxicity call is “inactive”.
To `C[C@H](CO)N1C[C@H](C)[C@@H](CN(C)C(=O)Nc2cccc3ccccc23)OCCCC[C@H](C)Oc2ccc(NS(=O)(=O)c3cccs3)cc2C1=O` belongs “active”.
To `CN(C)CC(=O)N1[C@@H]2c3cccc(=O)n3C[C@H]1[C@H](CO)[C@H]2C(=O)NCc1ccccc1` belongs “inactive”.
Regarding `C[C@@H]1CN([C@H](C)CO)C(=O)c2cc(NC(=O)Nc3ccc(C(F)(F)F)cc3)ccc2O[C@H]1CN(C)Cc1ccc2c(c1)OCO2`, the cytotoxicity call was “inactive”.
Regarding `O=C(CCCCCCC(=O)Nc1ccc([C@H]2C[C@H](c3ccccc3)O[C@H](c3ccccc3)O2)cc1)NO`, the cytotoxicity call was “inactive”.
Regarding `COc1ccc(NC(=O)Nc2ccc3c(c2)C(=O)N([C@H](C)CO)C[C@@H](C)[C@@H](CN(C)Cc2ccc(C(F)(F)F)cc2)OCCCC[C@@H](C)O3)cc1`, the cytotoxicity call is “active”.
Consider `Cc1ccc(S(=O)(=O)Nc2ccc3c(c2)C(=O)N([C@@H](C)CO)C[C@H](C)[C@@H](CN(C)Cc2ccc(C(F)(F)F)cc2)O3)cc1`, for which the cytotoxicity call is “inactive”.
To `C[C@H]1CN([C@@H](C)CO)C(=O)c2cccc(NC(=O)c3ccc(-c4nccs4)cc3)c2O[C@H]1CN(C)Cc1ccc(Oc2ccccc2)cc1` belongs “inactive”; to `Cc1noc(C)c1S(=O)(=O)N(C)C[C@H]1Oc2ccc(NC(=O)NC3CCCCC3)cc2CC(=O)N([C@@H](C)CO)C[C@H]1C`, “inactive”; to `COc1ccccc1CNC(=O)C[C@@H]1C[C@@H]2c3cc(NC(=O)c4ccc5c(c4)OCO5)ccc3O[C@@H]2[C@@H](CO)O1`, “inactive”.
As for `C[C@@H]1CCCCO[C@H](CN(C)Cc2ccccc2)[C@H](C)CN([C@H](C)CO)C(=O)c2cc(NC(=O)CCC(F)(F)F)ccc2O1`, the cytotoxicity call is “inactive”.
In the case of `C[C@@H]1CN([C@H](C)CO)C(=O)c2cccc(NC(=O)c3nc4ccccc4s3)c2O[C@H]1CN(C)C(=O)Nc1cccc2ccccc12`, the cytotoxicity call was “inactive”.
On to `C[C@@H]1CCCCO[C@@H](CN(C)Cc2ccc(C(F)(F)F)cc2)[C@@H](C)CN([C@H](C)CO)C(=O)c2cc(NC(=O)Nc3ccc(C(F)(F)F)cc3)ccc2O1`, for which the cytotoxicity call was “inactive”.
For the compound `Cc1nn(C)c(COc2ccc(N3CCN(S(=O)(=O)N(C)C)CC3)cc2)c1-c1cccc2c(CCCOc3cccc4ccccc34)c(C(=O)O)n(CCN3CCNCC3)c12`, the cytotoxicity call was “inactive”.
Take `C[C@@H]1CN([C@@H](C)CO)C(=O)c2cc(NC(=O)CCC(F)(F)F)ccc2O[C@@H](C)CCCCO[C@H]1CN(C)C(=O)Nc1cccc2ccccc12`: the cytotoxicity call was “active”.
For `C[C@H]1CN([C@@H](C)CO)C(=O)Cc2cc(NS(C)(=O)=O)ccc2O[C@@H]1CN(C)Cc1ccc2c(c1)OCO2`, the cytotoxicity call was “inactive”.
With `C[C@H](CO)N1C[C@H](C)[C@H](CN(C)Cc2ccccc2F)Oc2cc(C#CCN(C)C)ccc2S1(=O)=O`, the cytotoxicity call is “inactive”.
Regarding `COCC(=O)Nc1ccc2c(c1)C(=O)N(C)C[C@H](OC)[C@@H](C)CN(Cc1ccccc1OC)[C@H](C)CO2`, the cytotoxicity call is “inactive”.
As for `C[C@H]1CN([C@@H](C)CO)C(=O)Cc2cc(NS(=O)(=O)c3cn(C)cn3)ccc2O[C@H]1CN(C)S(=O)(=O)c1ccc(Cl)cc1`, the cytotoxicity call was “inactive”.
To `C[C@H]1CN([C@@H](C)CO)C(=O)Cc2cc(NC(=O)C3CC3)ccc2O[C@H]1CN(C)S(=O)(=O)c1cn(C)cn1` belongs “inactive”.
Regarding `C[C@H]1CN([C@@H](C)CO)C(=O)Cc2cc(NC(=O)Nc3ccc(C(F)(F)F)cc3)ccc2O[C@H]1CN(C)C(=O)NC1CCCCC1`, the cytotoxicity call is “inactive”.
Regarding `C=CC[C@@H](CC(=O)N(CCO)Cc1ccccc1)C(=O)N[C@@H](COC(=O)[C@@H](CC=C)CC(=O)OC(C)(C)C)Cc1c[nH]c2ccccc12`, the cytotoxicity call is “inactive”.
On to `COc1ccc2c3c(n(c2c1)C)[C@H](CO)N(C[C@]13CN(C1)C(=O)CN1CCOCC1)C(=O)Nc1ccc(cc1)F`, for which the cytotoxicity call was “inactive”.
To `C[C@@H]1CCCCO[C@@H](CN(C)C(=O)Nc2cccc3ccccc23)[C@H](C)CN([C@@H](C)CO)C(=O)c2cc(NS(=O)(=O)c3ccc(F)cc3)ccc2O1` belongs “inactive”.
`NC1CCN(c2cccc(Cl)n2)CC1`: the cytotoxicity call is “inactive”.
Consider `C[C@@H]1CCCCO[C@H](CN(C)C(=O)Cc2ccccc2)[C@H](C)CN([C@H](C)CO)C(=O)c2cc(NS(=O)(=O)c3cccs3)ccc2O1`, for which the cytotoxicity call is “inactive”.
Take `O=C1O[C@H](c2ccccc2)[C@H](c2ccccc2)N2[C@H]1[C@@H](C(=O)NC[C@@H](O)c1ccccc1)[C@]1(C(=O)Nc3ccc(C#CC4=CCCCC4)cc31)[C@H]2c1ccccc1OCCO`: the cytotoxicity call is “active”.
To `COc1ccc(CN(C)C[C@H]2OCCCC[C@@H](C)Oc3ccc(NC(=O)Nc4ccc(F)cc4)cc3C(=O)N([C@H](C)CO)C[C@H]2C)cc1` belongs “active”; to `COc1ccc(S(=O)(=O)Nc2ccc3c(c2)C(=O)N([C@@H](C)CO)C[C@@H](C)[C@@H](CN(C)Cc2ccccc2)OCCCC[C@H](C)O3)cc1`, “inactive”.
For `C[C@H](CO)N1C[C@H](C)[C@H](CN(C)C(=O)Nc2ccc(F)cc2)OCCCC[C@H](C)Oc2ccc(NS(=O)(=O)c3ccccc3)cc2C1=O`, the cytotoxicity call was “inactive”.
Regarding `C[C@@H]1CN([C@@H](C)CO)C(=O)c2cc(NC(=O)Cc3cn(C)c4ccccc34)ccc2O[C@H]1CN(C)Cc1ccc(Oc2ccccc2)cc1`, the cytotoxicity call was “inactive”.
As to `O=C(C[C@H]1CC[C@H](NS(=O)(=O)c2ccc(F)cc2)[C@H](CO)O1)N1CCC(Cc2ccccc2)CC1`, the cytotoxicity call was “inactive”.
On to `C[C@H](CO)N1C[C@H](C)[C@@H](CN(C)C(=O)Nc2cccc3ccccc23)Oc2ccc(NC(=O)Nc3ccc4c(c3)OCO4)cc2CC1=O`, for which the cytotoxicity call is “active”.
`O=C(C[C@H]1CC[C@@H](NS(=O)(=O)c2ccccc2)[C@H](CO)O1)NCc1ccncn1`: the cytotoxicity call was “inactive”.
In the case of `COc1ccc(NC(=O)Nc2ccc3c(c2)C(=O)N([C@H](C)CO)C[C@H](C)[C@H](CN(C)Cc2ccc(Cl)c(Cl)c2)O3)cc1`, the cytotoxicity call was “inactive”.
Take `O=C(c1cn(Cc2cncn2Cc2ccc(Br)cc2)cc1-c1cccc2ccccc12)N1CCOCC1`: the cytotoxicity call is “active”.
`COc1ccc(S(=O)(=O)Nc2ccc3c(c2)C(=O)N([C@@H](C)CO)C[C@H](C)[C@@H](CN(C)Cc2ccc(Cl)c(Cl)c2)OCCCC[C@H](C)O3)cc1`: the cytotoxicity call is “inactive”.
Regarding `COCC#Cc1cnc2c(c1)C(=O)N([C@@H](C)CO)C[C@@H](C)[C@H](CN(C)C(C)=O)O2`, the cytotoxicity call was “inactive”.
Regarding `C[C@H]1CN([C@@H](C)CO)C(=O)c2cccc(NC(=O)Nc3ccc(C(F)(F)F)cc3)c2O[C@H]1CN(C)S(=O)(=O)c1ccc(F)cc1`, the cytotoxicity call was “inactive”.
In the case of `O=C(C[C@H]1C[C@H]2c3cc(NC(=O)c4ccc5c(c4)OCO5)ccc3O[C@H]2[C@H](CO)O1)NCc1ccc(Oc2ccccc2)cc1`, the cytotoxicity call is “active”.
Turning to `COc1ccc(NC(=O)Nc2ccc3c(c2)C(=O)N([C@@H](C)CO)C[C@H](C)[C@H](CN(C)Cc2ccc(Cl)c(Cl)c2)OCCCC[C@@H](C)O3)cc1`, the cytotoxicity call is “inactive”.
For the compound `C[C@@H]1CN([C@H](C)CO)C(=O)Cc2cc(NC(=O)Cc3cn(C)c4ccccc34)ccc2O[C@H]1CN(C)C(=O)Nc1ccc(C(F)(F)F)cc1`, the cytotoxicity call was “inactive”.
`C[C@@H]1CN([C@@H](C)CO)S(=O)(=O)c2ccc(-c3ccc(C(=O)N(C)C)cc3)cc2O[C@H]1CN(C)C(=O)Cc1ccccn1`: the cytotoxicity call was “inactive”.
For the compound `C[C@@H]1CN([C@H](C)CO)C(=O)c2cc(NC(=O)Nc3ccc(C(F)(F)F)cc3)ccc2O[C@@H](C)CCCCO[C@@H]1CN(C)C(=O)NC1CCCCC1`, the cytotoxicity call is “inactive”.
